Screens (PubChem)
Mot1-301 SUMO: yeast Mot1-301 growth rescue at high temperature, primary screen, SUMOylation pathway inhibitor project, S. cerevisiae, ATP luminescence, 38.5C. S. cerevisiae Mot1-301 growth rescue; percent above DMSO median, 100 means doubled. growth rescue, % at 18.8 µM. 320,000 tested, 1% active;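 active means every valid replicate shows activation above 250% relative to neutral control wells; inactive means the rest, any valid replicate at or below 250%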;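 further: OY570 slx delta 5 strain wells were the positive control but not used for scaling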
Calb FLC: C. albicans growth inhibition with fluconazole, primary screen, CaCi-2 strain, Alamar Blue fluorescence; C. albicans CaCi-2 (fluconazole-resistant clinical isolate) + fluconazole, 48 h; growth inhibition, % (test concentration not listed); 300,000 tested, 0.57% active; AID 1979, 2009;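 active means growth inhibition above about 58% in most replicates, limit read from the data, passing the limit was not always enough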;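 further: all wells also contain fluconazole at 8 µg/ml as a sub-toxic cotreatment; 0% = median of DMSO wells and 100% = median of geldanamycin control wells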
ATG4B inh: ATG4B protease inhibitors, primary screen, biochemical, fluorescence, uHTS; Cysteine protease ATG4B (Homo sapiens), Q9Y4P1; ATG4B cleavage of LC3-PLA2, NBD-HPC fluorescence, 1 h; inhibition, % at 8.33 µM; 340,000 tested, 0.51% active; in the data active means inhibition above about 40%
FAS TE block: FAS thioesterase domain inhibitors, primary screen, biochemical, fluorescence intensity, uHTS. Fatty acid synthase (Homo sapiens), P49327. recombinant FAS-TE, OMFH fluorogenic substrate, fluorescence endpoint. inhibition, % at 15 µM. 360,000 tested, 0.67% active;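 active means compounds whose normalised, plate-corrected inhibition of enzyme fluorescence in the single-dose primary screen is 50% or more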;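 further: 0% = DMSO with enzyme and 100% = substrate without enzyme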
NadD inh: inhibitors of S. aureus NadD, primary screen, biochemical, colorimetric, uHTS; Nicotinate-nucleotide adenylyltransferase NadD (Staphylococcus aureus N315); purified NadD enzyme, colorimetric absorbance read-out; inhibition, % at 20 µM; 360,000 tested, 0.78% active; in the data active means inhibition above about 26%
Yeast Mot1 SUMO: growth restoration of Mot1-301 yeast on galactose, dose response, SUMO pathway inhibitor project, whole organism, S. cerevisiae, ATP luminescence, cherry-picked samples | S. cerevisiae Mot1-301 galactose growth, 24 h; -100 = growth of slx-deleted rescue strain | shares compounds with Mot1-301 SUMO | growth activity, percent, % at 42 µM | 2,300 tested, under 10 active | AID 493004, 2010;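 active means Signal drops as the depositor expects, and the fitted half-maximal dose is no more than ten times the top valid tested dose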;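 further: more negative values mean stronger growth rescue toward the control strain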
* marks the source's active call; other numbers are inactive results; nt = no result shown; + = active, no number. A selection: hits, their analogues and other compounds. The true share with any hit is near 3.1%.

SMILES | Mot1-301 SUMO | Calb FLC | ATG4B inh | FAS TE block | NadD inh | Yeast Mot1 SUMO
CCC(C(=O)N1CCOCC1)n1nc(C)n2c(cc3cc(C)ccc32)c1=O (configuration not stated) | 9 | -4 | -2 | -8 | 0 | nt
CC(=O)N/C(=C\c1ccccc1)C(=O)OC(C)C(=O)Nc1ccccc1F (configuration not stated) | -2 | nt | -8 | -6 | -3 | nt
O=C(OCc1nc2ccsc2c(=O)[nH]1)c1ccco1 | 651* | 9 | 4 | -5 | -5 | 0
CNc1oc(-c2cccs2)nc1C#N | 625 | 6 | 3 | -1 | 8 | nt
CC(C)c1ccc(NC2CCCN(C(=O)c3ccnn3C)C2)cc1 (configuration not stated) | 5 | -1 | 2 | -1 | 5 | nt
COC(=O)CCCC(=O)NCC1(N(C)Cc2ccccc2)Cc2ccccc2C1 | 387* | -4 | 7 | -1 | -4 | 1
O=C(Nc1ccccc1N1CCOCC1)c1cc(Br)c(Br)s1 | 760* | -1 | -6 | 2 | 1 | -1
CC(C)COc1ccc(C(=O)Nc2ccc([N+](=O)[O-])cc2)cc1 | 691* | 15 | -1 | -2 | 7 | 0
COc1ccc(CCNC(=O)CC(c2ccccc2)c2cccc(C)c2O)cc1OC (configuration not stated) | 9 | 11 | 0 | 5 | -3 | nt
COc1cc(C(=O)N/N=C/c2ccc(OC(=O)c3ccccc3Cl)cc2)ccc1O | 1 | 3 | 4 | 7 | 6 | nt
CCCCn1c(=O)[nH]c(=O)c2c1nc(COc1ccc(C#N)cc1)n2CCC | 404* | 2 | 1 | 1 | -2 | 1
CC(Sc1nnc(-c2ccc(OC(F)F)cc2)n1N)C(=O)NCC1CCCO1 (configuration not stated) | 0 | -1 | -4 | -4 | -2 | nt
O=C(N/N=C/c1cccs1)c1cncc(Br)c1 | 470* | -7 | -2 | -4 | 1 | -1
COCCCn1c2nc3ccccc3nc2c2c(=O)n(-c3ccccc3OC)cnc21 | 19 | -6 | 2 | -7 | 1 | nt
CCOC(=O)C1C(c2ccc(C)o2)NC(=O)NC1(O)C(F)(F)F (configuration not stated) | 459* | 1 | 2 | -10 | -1 | 1
COc1ccccc1-c1cc(C(=O)NC2CCCC2)no1 | 13 | -5 | 6 | 9 | -5 | nt
CCC(=O)N1CCc2cc(S(=O)(=O)CCC(=O)Nc3cccc(C)n3)ccc21 | + | -26 | -7 | -7 | 1 | 1
Cc1cccc(N/N=C(\C=N\N)C(=O)c2ccc(Br)cc2)c1 | 0 | -7 | nt | nt | nt | nt
Cc1ccc(S(=O)(=O)NN=Cc2ccccc2Cl)cc1 | nt | nt | nt | -5 | -4 | nt
O=C(CSc1ccc2nnc(CCNC(=O)c3ccccc3)n2n1)NC1CCCC1 | 10 | -5 | 0 | 2 | 3 | nt
O=C(Nc1ccc2nc(-c3ccc4nc[nH]c4c3)[nH]c2c1)c1cccs1 | 465* | 1 | -25 | -15 | 20 | 0
COc1ccc(CN2CC(=O)N(c3ccccc3C)C2=S)cc1OC | 672* | -8 | -7 | -2 | -3 | -1
COc1cc(/C=N/n2cnnc2)ccc1OCc1ccccc1 | 540* | 1 | -8 | -7 | -4 | 1
Cc1cccc(C(=O)NC(=S)Nc2ccccc2C(F)(F)F)c1 | 7 | 21 | 22 | 35 | -7 | nt
Nc1ncnc2nc(SCC(=O)N3CCN(c4ccccc4)CC3)[nH]c12 | + | -36 | -1 | -6 | -6 | 0
SMILES | Mot1-301 SUMO | Calb FLC | ATG4B inh | FAS TE block | NadD inh | Yeast Mot1 SUMO
COc1ccccc1CNC(=O)[C@H](NC(=O)C1CCN(C(=O)[C@@H](N)CCSC)CC1)C(C)C | -16 | -11 | -15 | -8 | 0 | nt
CCCCCCCNC(=O)C1(CC2CC(c3ccc(Cl)cc3)=NO2)CCN(C(=O)C2(C)CC2)CC1 (configuration not stated) | 22 | -5 | -13 | 32 | -5 | nt
CC(=O)c1ccc(S(=O)(=O)N(C)CC(=O)NCc2ccco2)cc1 | 171 | nt | -4 | -4 | -1 | nt
O=C(CC1SC(=Nc2ccccc2)N(CCc2ccccn2)C1=O)Nc1ccc(F)cc1 (configuration not stated) | -2 | -4 | -1 | 21 | -4 | nt
COCCCNC(=O)c1cc(C(=O)c2c(-c3c(Cl)cccc3Cl)noc2C)c[nH]1 | + | -7 | -7 | -6 | 3 | 0
Cc1nnc(SCC(=O)NCc2ccccc2Cl)[nH]c1=O | + | nt | -10 | -7 | 2 | 1
C=CCn1c(-c2ccc(OC)cc2)nc2ccccc21 | 396* | 6 | -4 | -2 | 8 | 0
Cc1cc(C)n(CC(=O)NC2CCCc3c2cnn3-c2ccc(C)c(C)c2)n1 (configuration not stated) | 4 | -19 | -5 | -8 | 2 | nt
CC1CC(N(C(=O)c2ccccc2Cl)c2ccccc2)c2ccccc2N1 (configuration not stated) | 453* | -3 | -8 | 14 | -1 | 1
O=[N+]([O-])c1ccc(-c2csc(N3CCc4ccccc4C3)n2)cc1 | 367* | 27 | 6 | 22 | 6 | 0
O=C(O)c1ccc(CNC(=O)c2ccccc2NC(=O)c2ccc([N+](=O)[O-])cc2)cc1 | 713* | -9 | 4 | -2 | -5 | 0
CCc1ccc(C(C(=O)NC2CCCCC2)N(C(=O)c2csnn2)C2CC2)cc1 (configuration not stated) | 66 | -1 | 6 | 9 | 9 | nt
